Experimental data as given in PubChem BioAssay AID651658 (Broad Institute, 2012).
Hit rate of the full screen: of about 340,000 compounds, about 5,100 (1.5%) were called active.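 How the source made its calls: active means mean Tm shift, scaled 0 neutral to 100 positive control, at about 1.3% or above, every replicate too (limit read from the data); inconclusive means no clear call, values can overlap the other calls; inactive means the rest.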 Many of the other results were omitted from the sample, so actives are more common in it than they were.

biological target: Fibroblast growth factor 22 (Homo sapiens) (UniProt Q9HCT0); assay: FGF22 ligand-induced thermal stabilization – biophysical, thermal shift, single point, FGF22 synaptogenesis inhibitor project, primary screen (AID 651658); settings: recombinant FGF22 thermal shift, SYPRO orange fluorescence; at 9.99 µM; hits give high values; percent of sucrose octasulfate shift, DMSO zero
Sequence (Q9HCT0 whole entry, looked up): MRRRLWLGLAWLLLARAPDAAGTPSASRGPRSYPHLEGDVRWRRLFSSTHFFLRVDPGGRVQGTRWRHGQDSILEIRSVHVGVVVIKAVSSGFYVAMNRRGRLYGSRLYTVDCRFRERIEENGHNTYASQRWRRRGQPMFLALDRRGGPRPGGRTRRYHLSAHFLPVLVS

Compound | activity (Tm shift, normalised)
O=C(CN1C(=O)NC2(CCCCCC2)C1=O)NC1CC1 | -0.266% (inactive)
COCC(=O)N1[C@H](CO)[C@@H](c2ccccc2)C12CN(Cc1cc(F)ccc1F)C2 | -0.224% (inactive)
Cc1cc(C)n(-c2nnc(N3CCN(c4ccccc4)CC3)nn2)n1 | 0.536% (inactive)
N#Cc1cccc(Nc2c3c(nc4ccccc24)CCCC3)c1 | 0.042% (inactive)
COC(=O)Cc1c(-c2[nH]c3ccccc3c2CC(=O)OC)[nH]c2ccccc12 | -0.112% (inactive)
C[C@@H]1CN([C@@H](C)CO)C(=O)c2cc(N(C)C)ccc2O[C@@H](C)CCCCO[C@H]1CN(C)C(=O)CCCN(C)C | -1.35% (inactive)
COc1ccc2c3c(n(C)c2c1)[C@H](CO)N(CC1CC1)CC31CCN(C(=O)c2ccccc2)CC1 | -0.078% (inactive)
Cc1ccc(C(=O)N/C(=C/c2cccs2)C(=O)NCC2CCCO2)cc1 (centres undefined) | 42.9% (active)
CN(C)c1ccc(/C=N/Nc2cc(N3CCOCC3)nc(N3CCOCC3)n2)cc1 | 43.5% (active)
Cc1cc(OCCCCOc2ccc(C#N)cc2)ccc1[N+](=O)[O-] | 0.385% (inactive)
C[C@H](CO)N1C[C@H](C)[C@@H](CN(C)C(=O)Nc2ccc3c(c2)OCO3)Oc2ccc(NS(=O)(=O)c3ccc(Cl)cc3)cc2C1=O | 0.554% (inactive)
CN(C)C(=O)C[C@H]1C[C@@H]2c3cc(NC(=O)NC4CCCCC4)ccc3O[C@@H]2[C@@H](CO)O1 | -7.03% (inactive)
CCCC(=O)Nc1ccc2c(c1)C(=O)N(C)C[C@H](OC)[C@H](C)CN(C(=O)c1ccccn1)[C@H](C)CO2 | -0.212% (inactive)
CO[C@H]1CN(C)C(=O)c2cc(NC(=O)C3CCC3)ccc2OC[C@H](C)N(C)C[C@H]1C | -0.155% (inactive)
CCN(CC)C(=O)C(=O)Nc1cccc(Br)c1 | 43.2% (active)
CC=Cc1ccc2n(c1=O)C[C@H]1[C@H](CO)[C@@H](C(=O)NCCc3cn(C)cn3)[C@@H]2N1C(=O)CC (mixture of isomers) | -0.32% (inactive)
CCCCCOc1ccc(/C=C/C(=O)NCCc2nc3ccccc3[nH]2)cc1OC | 0.206% (inactive)
S=C(Cc1ccc(Cl)cc1)N1CCOCC1 | 43.7% (active)
CCC(=O)N1[C@@H](CO)[C@@H](c2ccccc2)C12CN(C(=O)Cc1ccccc1)C2 | -0.201% (inactive)
O=C(N[C@H]1CC[C@H](CCNS(=O)(=O)c2ccc(F)cc2)O[C@H]1CO)c1cccc(F)c1 | -0.051% (inactive)
O=C(NCCc1c[nH]c2ccccc12)C(=O)NCC1CCCO1 (centres undefined) | 1.53% (active)
C/C(COc1ccccc1)=N\NC(=O)c1nnn(-c2nonc2N)c1-c1ccc(C)cc1 | 43.2% (active)
CCN1CCN(CC(=O)Nc2sc3c(c2C#N)CCC3)CC1 | -0.078% (inactive)
CS(=O)(=O)N1CCN(C(=O)CSc2ccccc2)CC1 | -0.196% (inactive)
O=C(N[C@H]1C=C[C@@H](CC(=O)N2CCCCC2)O[C@@H]1CO)c1ccc2c(c1)OCO2 | -0.043% (inactive)

Compound | activity (Tm shift, normalised)
CN1[C@H](C(=O)N2CCc3ccccc3C2)[C@@H](CO)[C@@H]2Cn3c(ccc(-c4cncnc4)c3=O)[C@@H]21 | 0.086% (inactive)
Cc1cc(C)n(CC(=O)Nc2ccc([N+](=O)[O-])cc2)n1 | -0.311% (inactive)
COCC(=O)N1CC2(C1)CN(C(=O)COC)[C@@H](CO)c1c2c2ccc(OC)cc2n1C | -0.043% (inactive)
Cc1cccc(CN2CCN(C3CN(Cc4ccccc4)S(=O)(=O)C3)CC2)c1 (centres undefined) | -0.158% (inactive)
O=C(C[C@@H]1CC[C@@H]2[C@H](COC[C@H](O)CN2S(=O)(=O)c2ccc(Oc3ccccc3)cc2)O1)NCCN1CCCCC1 | 0.107% (inactive)
CCCNC(=O)N1C[C@@H](O)COC[C@H]2O[C@H](CC(=O)NCCCN3CCOCC3)CC[C@@H]21 | -0.348% (inactive)
CO[C@@H]1CN(C)C(=O)c2ccc(NC(=O)NC(C)C)cc2OC[C@H](C)N(Cc2ccc(-c3ccccn3)cc2)C[C@H]1C | 0.425% (inactive)
O=C(N[C@@H]1CC[C@@H](CC(=O)N2CCc3ccccc3C2)O[C@@H]1CO)C1CCOCC1 | -0.035% (inactive)
COC(=O)C[C@@H]1CC[C@H]2[C@H](COc3ccc(NC(=O)c4cccs4)cc3C(=O)N2C)O1 | -0.323% (inactive)
O=C(CSc1ccc(-c2ccccc2)nn1)NCC1CCCO1 (centres undefined) | -0.177% (inactive)
C[C@H]1CCCCO[C@H](CN(C)CC2CC2)[C@@H](C)CN([C@@H](C)CO)C(=O)c2cc(NC(=O)CCC(F)(F)F)ccc2O1 | 0.058% (inactive)
COc1ccc(-c2ccc3c(n2)CCCN3S(=O)(=O)c2ccc(C)cc2)cc1 | 48.4% (active)
OC[C@H]1[C@H](c2ccc(-c3cccnc3)cc2)[C@H]2CN(Cc3ccccn3)CCCCN21 | 1.51% (active)
CO[C@@H]1CN(C)C(=O)c2ccc(NC(=O)Nc3ccccc3)cc2OC[C@@H](C)N(C(=O)CN(C)C)C[C@H]1C | -0.352% (inactive)
CCC(C)N(C(=O)COC(=O)c1nc(Cl)ccc1Cl)C1CCS(=O)(=O)C1 (centres undefined) | 0.546% (inactive)
COC(=O)C1=C(C(=O)OC)C(c2cc([N+](=O)[O-])ccc2O)c2sc(=O)[nH]c2S1 (centres undefined) | 43.5% (active)
OC[C@@H]1Nc2ccc(-c3ccc(F)cc3)cc2[C@@H]2[C@H]1CCN2Cc1ccc(F)cc1 | -0.323% (inactive)
N#Cc1c(NC(=O)C2CCCO2)sc2c1CCCCC2 (centres undefined) | 0.476% (inactive)
COC(=O)[C@@H]1[C@@H](CO)[C@@H]2Cn3c(ccc(-c4ccc(OC)cc4)c3=O)[C@@H]2N1S(C)(=O)=O | -0.206% (inactive)
C/C=C/c1ccc([C@@H]2[C@H](CO)N(S(=O)(=O)Cc3ccccc3)C23CN(C(=O)C2CCOCC2)C3)cc1 | -0.098% (inactive)
C[C@H]1CCCCO[C@H](CN(C)S(C)(=O)=O)[C@@H](C)CN([C@@H](C)CO)C(=O)c2cc(NC(=O)C3CCCCC3)ccc2O1 | -0.096% (inactive)
CN1CCCc2nc(-c3ccccc3)ccc21 | 42.2% (inactive)
C[C@@H]1CCCCO[C@@H](CN(C)Cc2ccc(C(=O)O)cc2)[C@H](C)CN([C@@H](C)CO)C(=O)c2cc(NC(=O)Nc3ccc(C(F)(F)F)cc3)ccc2O1 | -0.357% (inactive)
O=C(C[C@@H]1CC[C@@H]2[C@H](COC[C@H](O)CN2C(=O)C2CC2)O1)NCc1ccncc1 | 0.141% (inactive)
